# From the supplement of paper PMC4466140
# Target: CaNbp2
# Assay: SPOT peptide array binding signal intensity (averaged, normalized) (arbitrary units (background-subtracted, floor 0; scale differs between SH3 domains)); higher = stronger binding of the SH3 domain to the peptide
# Method: (§1)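 GST-tagged SH3 domains from S. cerevisiae (Sc), A. gossypii (Ag), C. albicans (Ca) and S. pombe (Sp) were incubated at 10 ug/ml overnight at 4 C on cellulose SPOT membranes carrying 292 synthetic 15-mer peptides mined from the S. cerevisiae proteome (cysteines replaced by serines). Binding was detected with anti-GST antibody, HRP secondary and chemiluminescence, quantified with Genespotter, and reported as normalized spot intensities averaged over biological replicates.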
row,Binder,SPOT peptide array binding signal intensity
1,PVLPPPRSPNRPTLS,126

# Target: CaRvs167
# Assay: as above
# Method: as §1
row,Binder,SPOT peptide array binding signal intensity
1,PVLPPPRSPNRPTLS,114

# Target: CaRvs167-3
# Assay: as above
# Method: as §1
row,Binder,SPOT peptide array binding signal intensity
1,PVLPPPRSPNRPTLS,16.5

# Target: CaSho1
# Assay: as above
# Method: as §1
row,Binder,SPOT peptide array binding signal intensity
1,PVLPPPRSPNRPTLS,≤ 0

# Target: CaSla1-D1-D2
# Assay: as above
# Method: as §1
row,Binder,SPOT peptide array binding signal intensity
1,PVLPPPRSPNRPTLS,110

# Target: CaSla1-D3
# Assay: as above
# Method: as §1
row,Binder,SPOT peptide array binding signal intensity
1,PVLPPPRSPNRPTLS,≤ 0

# Target: ScAbp1
# Assay: as above
# Method: as §1
row,Binder,SPOT peptide array binding signal intensity
1,PVLPPPRSPNRPTLS,47.5

# Target: ScBbc1
# Assay: as above
# Method: as §1
row,Binder,SPOT peptide array binding signal intensity
1,PVLPPPRSPNRPTLS,186

# Target: ScBem1-D1
# Assay: as above
# Method: as §1
row,Binder,SPOT peptide array binding signal intensity
1,PVLPPPRSPNRPTLS,3.5

# Target: ScBzz1-D1
# Assay: as above
# Method: as §1
row,Binder,SPOT peptide array binding signal intensity
1,PVLPPPRSPNRPTLS,20

# Target: ScBzz1-D2
# Assay: as above
# Method: as §1
row,Binder,SPOT peptide array binding signal intensity
1,PVLPPPRSPNRPTLS,10

# Target: ScCyk3
# Assay: as above
# Method: as §1
row,Binder,SPOT peptide array binding signal intensity
1,PVLPPPRSPNRPTLS,≤ 0

# Target: ScFus1
# Assay: as above
# Method: as §1
row,Binder,SPOT peptide array binding signal intensity
1,PVLPPPRSPNRPTLS,≤ 0

# Target: ScHof1
# Assay: as above
# Method: as §1
row,Binder,SPOT peptide array binding signal intensity
1,PVLPPPRSPNRPTLS,63

# Target: ScHse1
# Assay: as above
# Method: as §1
row,Binder,SPOT peptide array binding signal intensity
1,PVLPPPRSPNRPTLS,≤ 0

# Target: ScLsb1
# Assay: as above
# Method: as §1
row,Binder,SPOT peptide array binding signal intensity
1,PVLPPPRSPNRPTLS,284

# Target: ScLsb2
# Assay: as above
# Method: as §1
row,Binder,SPOT peptide array binding signal intensity
1,PVLPPPRSPNRPTLS,4

# Target: ScLsb3
# Assay: as above
# Method: as §1
row,Binder,SPOT peptide array binding signal intensity
1,PVLPPPRSPNRPTLS,4370

# Target: ScLsb4
# Assay: as above
# Method: as §1
row,Binder,SPOT peptide array binding signal intensity
1,PVLPPPRSPNRPTLS,372

# Target: ScMyo3
# Assay: as above
# Method: as §1
row,Binder,SPOT peptide array binding signal intensity
1,PVLPPPRSPNRPTLS,150

# Target: ScMyo5
# Assay: as above
# Method: as §1
row,Binder,SPOT peptide array binding signal intensity
1,PVLPPPRSPNRPTLS,14.5

# Target: ScNbp2
# Assay: as above
# Method: as §1
row,Binder,SPOT peptide array binding signal intensity
1,PVLPPPRSPNRPTLS,16

# Target: ScPex13
# Assay: as above
# Method: as §1
row,Binder,SPOT peptide array binding signal intensity
1,PVLPPPRSPNRPTLS,47

# Target: ScRvs167
# Assay: as above
# Method: as §1
row,Binder,SPOT peptide array binding signal intensity
1,PVLPPPRSPNRPTLS,1120

# Target: ScSho1
# Assay: as above
# Method: as §1
row,Binder,SPOT peptide array binding signal intensity
1,PVLPPPRSPNRPTLS,7

# Target: ScSla1-D1-D2
# Assay: as above
# Method: as §1
row,Binder,SPOT peptide array binding signal intensity
1,PVLPPPRSPNRPTLS,483

# Target: ScSla1-D3
# Assay: as above
# Method: as §1
row,Binder,SPOT peptide array binding signal intensity
1,PVLPPPRSPNRPTLS,12.5

# Target: SpAbp1-D1
# Assay: as above
# Method: as §1
row,Binder,SPOT peptide array binding signal intensity
1,PVLPPPRSPNRPTLS,70

# Target: SpBbc1
# Assay: as above
# Method: as §1
row,Binder,SPOT peptide array binding signal intensity
1,PVLPPPRSPNRPTLS,26

# Target: SpBzz1-D1
# Assay: as above
# Method: as §1
row,Binder,SPOT peptide array binding signal intensity
1,PVLPPPRSPNRPTLS,295

# Target: SpBzz1-D2
# Assay: as above
# Method: as §1
row,Binder,SPOT peptide array binding signal intensity
1,PVLPPPRSPNRPTLS,≤ 0

# Target: SpCyk3
# Assay: as above
# Method: as §1
row,Binder,SPOT peptide array binding signal intensity
1,PVLPPPRSPNRPTLS,1

# Target: SpHof1
# Assay: as above
# Method: as §1
row,Binder,SPOT peptide array binding signal intensity
1,PVLPPPRSPNRPTLS,7.5

# Target: SpHof1-2
# Assay: as above
# Method: as §1
row,Binder,SPOT peptide array binding signal intensity
1,PVLPPPRSPNRPTLS,12.5

# Target: SpHof1-3
# Assay: as above
# Method: as §1
row,Binder,SPOT peptide array binding signal intensity
1,PVLPPPRSPNRPTLS,46.5

# Target: SpHse1
# Assay: as above
# Method: as §1
row,Binder,SPOT peptide array binding signal intensity
1,PVLPPPRSPNRPTLS,108

# Target: SpLsb1
# Assay: as above
# Method: as §1
row,Binder,SPOT peptide array binding signal intensity
1,PVLPPPRSPNRPTLS,866

# Target: SpLsb4
# Assay: as above
# Method: as §1
row,Binder,SPOT peptide array binding signal intensity
1,PVLPPPRSPNRPTLS,3730

# Target: SpMyo1
# Assay: as above
# Method: as §1
row,Binder,SPOT peptide array binding signal intensity
1,PVLPPPRSPNRPTLS,71.2

# Target: SpNbp2
# Assay: as above
# Method: as §1
row,Binder,SPOT peptide array binding signal intensity
1,PVLPPPRSPNRPTLS,8

# Target: SpPex13
# Assay: as above
# Method: as §1
row,Binder,SPOT peptide array binding signal intensity
1,PVLPPPRSPNRPTLS,≤ 0

# Target: SpRvs167
# Assay: as above
# Method: as §1
row,Binder,SPOT peptide array binding signal intensity
1,PVLPPPRSPNRPTLS,1240

# Target: SpSla1-D1-D2
# Assay: as above
# Method: as §1
row,Binder,SPOT peptide array binding signal intensity
1,PVLPPPRSPNRPTLS,≤ 0

# Target: SpSla1-D3
# Assay: as above
# Method: as §1
row,Binder,SPOT peptide array binding signal intensity
1,PVLPPPRSPNRPTLS,≤ 0
